HPGD inh: HPGD (human) dehydrogenase inhibition | P15428 | purified HPGD, NADH fluorescence kinetic, PGE2 substrate | Potency, µM, usual class: inhibitors | 4.3% of 150,000 active
Target sequence (P15428 whole entry, looked up): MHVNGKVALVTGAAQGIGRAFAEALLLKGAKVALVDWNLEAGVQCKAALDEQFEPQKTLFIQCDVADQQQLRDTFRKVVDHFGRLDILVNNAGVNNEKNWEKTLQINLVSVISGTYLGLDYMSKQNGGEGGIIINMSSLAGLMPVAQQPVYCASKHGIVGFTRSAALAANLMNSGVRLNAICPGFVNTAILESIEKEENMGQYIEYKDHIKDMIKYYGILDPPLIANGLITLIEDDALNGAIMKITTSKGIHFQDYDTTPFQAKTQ
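NADH formation kinetics: reaction with 30 uM PGE2 and 1 mM NAD+ (final), 20 nM enzyme, Tris-HCl pH 8 with Tween 20, after 15 min compound preincubation at room temperature. Fluorescence change, last versus first of five reads.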
PNC assembly inh: perinucleolar compartment assembly inhibition | PC3M PTB-GFP, PNC prevalence imaging, 16 h; active compounds read low | activity change (PNC), negative = inhibition, % at 10 µM | 3.1% of 140,000 active | AID 2417;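 active = readout at or below -70, meaning at least 70% loss of cells showing the perinucleolar compartment, a nuclear body marking cancer cells; inconclusive = readout between -30 and a set limit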
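Read-out is percentage of cells bearing a perinucleolar compartment, from automated 20x imaging of fixed, Hoechst-stained PC3M PTB-GFP cells. Cells were seeded 4 h, then exposed 16 h to compound (23 nl of library stock) in duplicate plates.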
ALDH1A1 inh: inhibitors of human aldehyde dehydrogenase 1A1. P00352. Purified ALDH1A1, NADH fluorescence, propionaldehyde substrate. 7.3% of 220,000 active. Potency, µM (doses to about 75.3 µM), usual class: inhibitors
Target sequence (P00352 whole entry, looked up): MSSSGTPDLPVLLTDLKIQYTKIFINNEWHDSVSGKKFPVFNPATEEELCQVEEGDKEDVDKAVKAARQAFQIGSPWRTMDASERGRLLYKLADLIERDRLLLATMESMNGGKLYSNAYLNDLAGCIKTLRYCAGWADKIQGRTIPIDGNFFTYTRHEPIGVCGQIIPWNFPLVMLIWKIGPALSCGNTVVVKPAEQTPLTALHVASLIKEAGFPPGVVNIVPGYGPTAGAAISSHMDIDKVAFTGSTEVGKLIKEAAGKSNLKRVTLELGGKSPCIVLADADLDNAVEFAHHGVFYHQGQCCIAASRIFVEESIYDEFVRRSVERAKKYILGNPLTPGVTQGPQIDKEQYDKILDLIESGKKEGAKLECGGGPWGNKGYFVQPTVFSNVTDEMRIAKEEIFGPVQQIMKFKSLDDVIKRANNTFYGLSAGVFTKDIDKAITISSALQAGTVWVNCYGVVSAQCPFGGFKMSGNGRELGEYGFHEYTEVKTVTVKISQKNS
Large screens that a line does not name were inactive. Sampled rows, rich in hits. Any-hit rate of the full collection: about 11%. Unless noted, calls follow the shape of the dose curve; as a rule, active = well fitted inhibition curve with a large enough effect (not every such curve was filed as active); inconclusive = small, poorly fitted or top-dose-only effect, or another doubt; inactive = no such curve, though single readings can be large or run the other way.

Cc1ccc(C(=O)Nc2cccc(-c3cnc4ccccc4n3)c2)cc1	none
O=C(Nc1nnc(Cc2ccccc2)s1)c1ccco1	none
Cc1ccc(C(=O)O/N=C\c2ccc(N3CCOCC3)c([N+](=O)[O-])c2)cc1	ALDH1A1 inh 2.2µM
CCC(=O)Nc1ccc(C(=O)c2ccccc2)cc1	HPGD inh 14µM, ALDH1A1 inh inconclusive
CN(C)S(=O)(=O)c1ccc(S(=O)(=O)N(CC(=O)Nc2ccccc2)Cc2ccco2)cc1	none
OC/C=C/c1ccc(O)c(O)c1	ALDH1A1 inh inconclusive (no result: PNC assembly inh)
Cc1ccc(NC(=O)Cc2c(O)c3ccccc3[nH]c2=O)c(C)c1	none (no result: HPGD inh, PNC assembly inh)
O=C(CC12CC3CC(CC(C3)C1)C2)N/N=C/c1ccncc1	none
CCN(CC)S(=O)(=O)c1cccc(C(=O)OCC(=O)Nc2ccc3c(c2)c2ccccc2n3CC)c1	ALDH1A1 inh 22.4µM
C=CCc1cccc([C@@H]2[C@@H](C)CC[C@H]3C(=O)N4[C@@H](c5cc(OC)c(OC)c(OC)c5)c5[nH]c6ccccc6c5C[C@H]4C(=O)N23)c1	none
COc1ccc(C(=O)NC(C(=O)NCCc2ccc3c(c2)OCCO3)C(C)C)cc1 (stereo not given)	none (no result: HPGD inh, PNC assembly inh)
Cc1cccc(/C=N/c2sc3c(c2C#N)CCN(Cc2ccccc2)C3)c1O	PNC assembly inh inconclusive, ALDH1A1 inh inconclusive
CCOC(=O)c1c(C)[nH]c(N=Nc2cccc(OC)c2)c1C	none (no result: HPGD inh, PNC assembly inh)
CN1C(=O)CC(C(=O)O)SC1=Nc1cc(Cl)cc(Cl)c1 (stereo not given)	PNC assembly inh -86.9
C/C(=N\O)C(=O)C(CN1CCCCC1)CN1CCCCC1	HPGD inh inconclusive, PNC assembly inh inconclusive, ALDH1A1 inh 1.6µM
Cc1ccc(S(=O)(=O)c2nc(-c3ccccc3)oc2NCc2cccnc2)cc1	ALDH1A1 inh 28.2µM
O=[N+]([O-])/C=C\c1cc2ccccc2[nH]1	none (no result: PNC assembly inh)
OC(C#CCN1CCCCC1)c1ccccc1 (stereo not given)	none
NC(N)=NC1=NC(=O)C(Cc2ccccc2)S1 (stereo not given)	none (no result: HPGD inh, PNC assembly inh)
O=C1c2ccccc2CN1CCSC(=S)N1CCSCC1	ALDH1A1 inh 10µM (no result: HPGD inh, PNC assembly inh)
Cc1cccc(C(=O)NCC2CCCO2)c1 (stereo not given)	HPGD inh inconclusive
Cc1nc(C(F)(F)F)nc(Nc2ccc(N=Nc3ccccc3)cc2)c1C#N	none
CCN(C(=S)Nc1cccnc1)c1ccccc1	none (no result: HPGD inh, PNC assembly inh)
CCCc1cc(C(N)=O)c(NC(=O)c2ccoc2C)s1	HPGD inh inconclusive, ALDH1A1 inh 18µM
COc1ccc(C(C[N+](=O)[O-])C2(c3ccc(OC)c(OC)c3)C(=O)c3ccccc3C2=O)cc1 (stereo not given)	ALDH1A1 inh inconclusive
O=C(COC(=O)c1ccc(S(=O)(=O)NCc2ccco2)cc1)Nc1ccc(Cl)cn1	none (no result: HPGD inh, PNC assembly inh)
NC(=O)COc1ccc(=O)n(-c2ccccc2)n1	ALDH1A1 inh inconclusive
O=C(OCC(=O)N1CCN(S(=O)(=O)c2ccccc2)CC1)c1ccc([N+](=O)[O-])o1	ALDH1A1 inh 20µM (no result: HPGD inh, PNC assembly inh)
O=C(O)c1ccc(-n2c(-c3ccc(Br)cc3)n[nH]c2=S)cc1	HPGD inh inconclusive, PNC assembly inh inconclusive, ALDH1A1 inh 28.2µM
CN(C)c1ccc(NC(=O)CC(NCc2ccccn2)C(=O)O)cc1 (stereo not given)	ALDH1A1 inh inconclusive
COC(=O)N1CCC2(CC1)CN(C(=O)Nc1ccc(OC)cc1)C2	none (no result: PNC assembly inh)
CCN(CCCNC(=O)CN1C(=O)COc2ccccc21)c1ccccc1	none
Fc1cccc(CSc2ccc3nnc(-c4cccnc4)n3n2)c1	none (no result: HPGD inh, PNC assembly inh)
CCSc1nc2[nH]ncc2c(=O)[nH]1	PNC assembly inh -87
O=C(O)c1sc2cc(C(F)(F)F)cnc2c1-c1ccccc1	none
CC(Nc1cccc(F)c1)C(=O)Nc1ccc(S(N)(=O)=O)cc1 (stereo not given)	none (no result: HPGD inh, PNC assembly inh)
C1CCC[C@H]2CCCN3CC[C@H](CCCCCC[C@@H]4CCCN5CC[C@H](CC1)OC45)OC23	none (no result: HPGD inh, PNC assembly inh)
O=C(NC1CCCCCC1)C(=S)NC1CCCCC1	none (no result: HPGD inh, PNC assembly inh)
Cn1c(N)c(C(=O)c2ccc(F)cc2F)c(=O)n(C)c1=O	none (no result: HPGD inh)
COc1ccc2cc(C)c3nnc(SCC(=O)Nc4nc(-c5ccc(F)cc5)cs4)n3c2c1	none
NCCCCCCNS(=O)(=O)c1ccc2c(Cl)cccc2c1	ALDH1A1 inh inconclusive (no result: PNC assembly inh)
CCSC(=Nc1ccccc1)C1=C(O)COC1=O	none
CC1CCCN(Cc2nc3c(c(=O)n(C)c(=O)n3C)n2CCCc2ccccc2)C1 (stereo not given)	ALDH1A1 inh inconclusive
COc1cc(C(c2c(C)[nH][nH]c2=O)c2c(C)[nH][nH]c2=O)ccc1OC(C)C	HPGD inh inconclusive, PNC assembly inh -80, ALDH1A1 inh 14µM
Cc1oc(-c2ccccc2Cl)nc1CSCC(=O)N1CCCC1	PNC assembly inh -108.9, ALDH1A1 inh inconclusive
CCOc1ccc(NC(=O)Nc2cccnc2)cc1	none (no result: HPGD inh, PNC assembly inh)
CCOc1ccc(S(=O)(=O)Nc2ccc(C(=O)N/N=C(\C)c3ccc(-n4ccnc4)cc3)cc2)cc1	ALDH1A1 inh 16µM
Cc1ccc(S(=O)(=O)/N=c2\sccn2C)cc1	none
Cc1ccc2[nH]c(=S)cc(C)c2c1	HPGD inh 7.1µM, ALDH1A1 inh 3.2µM
C=CCNC(=O)CC1Nc2c3ccccc3nc(=S)n2C1=O (stereo not given)	none (no result: HPGD inh, PNC assembly inh)
CN(Cc1ccccc1)C(=O)CN1C(=O)C2C3C=CC(C3)C2C1=O (stereo not given)	none
O=S(=O)(Oc1ccccc1/C=N/n1cnnc1)c1ccccc1	ALDH1A1 inh 22µM (no result: HPGD inh, PNC assembly inh)
CCOc1ccc(OCCOCCNCCOC)cc1	none
Cc1cccc(OCC(=O)Nc2ccc(S(=O)(=O)N3CCCC3)cc2)c1	PNC assembly inh -99, ALDH1A1 inh inconclusive
CCN(CC)S(=O)(=O)c1ccc2c(c1)[nH]c(=S)n2CC	ALDH1A1 inh 18µM (no result: HPGD inh, PNC assembly inh)
Fc1ccccc1N1CCN(C(c2ccncc2)c2nnnn2C2CCCC2)CC1 (stereo not given)	ALDH1A1 inh 25µM
CN1CCN(C2=C(Cl)C(=O)N(c3cccc(Cl)c3)C2=O)CC1	ALDH1A1 inh inconclusive
COc1ccccc1-n1c(-c2cc(-c3ccc(F)cc3)n[nH]2)n[nH]c1=S	ALDH1A1 inh 31.6µM (no result: HPGD inh, PNC assembly inh)
O=C(c1ccc(O)cc1)c1ccc(C(=O)c2ccc(O)cc2)cc1	HPGD inh 22µM
S=c1[nH]nc(-c2ccc3ccccc3n2)n1-c1ccccc1	HPGD inh 28.2µM, PNC assembly inh inconclusive, ALDH1A1 inh inconclusive
O=C(CCNS(=O)(=O)c1cccc2nsnc12)NC1CCCc2ccccc21 (stereo not given)	ALDH1A1 inh inconclusive
Cc1nn(C)cc1CNC(=O)c1cccc(F)c1	PNC assembly inh -98
CC1=C(C)C[C@@]23CCCN2C(=O)CCC[C@H]3C1	ALDH1A1 inh inconclusive (no result: PNC assembly inh)
CN(CC(=O)Nc1cccc(F)c1)C(=O)CCCc1cccs1	none (no result: HPGD inh)
COC(=O)COc1cccc(NS(=O)(=O)c2ccc(NC(C)=O)cc2)c1	PNC assembly inh -88
COC(=O)Nc1nn(-c2ccc(C)cc2)c(=O)c(C#N)c1C	none (no result: HPGD inh, PNC assembly inh)
CCOC(=O)C1=C(CN2CCN(CCC#N)CC2)NC(=O)NC1c1ccc2c(c1)OCO2 (stereo not given)	none (no result: HPGD inh, PNC assembly inh)
C/C(=N\OC(=O)c1c(-c2ccccc2Cl)noc1C)c1ccncc1	none (no result: HPGD inh, PNC assembly inh)
CC(C)CCn1c(O)c(N=Nc2ccccn2)c2ccccc21	PNC assembly inh inconclusive, ALDH1A1 inh 0.355µM
O=[N+]([O-])c1cc2c(c(CSc3nnc(Nc4ccccc4)s3)c1)OCOC2	none
Cc1ccc(C(=O)Nc2cc(Cl)ccc2OC(=O)c2ccc(C)cc2)cc1	none
CSc1nnc(C)c(/C=C/Nc2ccc(C)cc2)n1	none
COc1cccc(-c2nc(N3CCNCC3)c3ccccc3n2)c1	none (no result: PNC assembly inh)
CCC(=O)N1CCc2cc(S(=O)(=O)CCC(=O)Nc3ccc(CC)cc3)ccc21	PNC assembly inh inconclusive

Screening results (PubChem BioAssay)
